The values below come from PubChem BioAssay.

Calls of active or inactive are those of the source. Unless noted, no rule for the calls is given here.

Test [1] can be described thus: HepG2 liver cancer cell viability effects, profiling panel, resazurin fluorescence, 24 h, PK04 Diversity Set (AID 1172). Conditions: higher = more signal. (In general: Resazurin is reduced to fluorescent resorufin, in cell work by metabolically active cells.)
Test [2] in a line: basal S. cerevisiae growth modulation, no modifier, primary screen, OD600, strain BY4716, 24 h, basal condition (AID 1173). Conditions: OD600, 24 h, higher = more signal, called active from +8 up or from −8 down.
A short description of test [3]: MM1S myeloma cell viability, profiling panel, resazurin fluorescence, basal, 24 h, PK04 Diversity Set (AID 1174).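 Also: MM1S multiple myeloma cell line.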 Conditions: higher = more signal, called active from +8 up or from −8 down.
Test [4] concerns the target Dihydroorotate dehydrogenase (quinone), mitochondrial (Plasmodium falciparum (isolate 3D7)) (UniProt Q08210). Briefly: PfDHODH enzyme inhibitors, primary screen, biochemical, C-terminal His tag, absorbance 600 nm (AID 1175).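 Also: recombinant parasite enzyme with a five histidine tag at its C terminus.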 Conditions: DCIP absorbance 600 nm, higher = more signal, called active from +8 up or from −8 down.
Test [5] in a line: P. aeruginosa biofilm formation inhibitors, primary screen, strain PAO1, LB-PBS medium, absorbance 600 nm (AID 1176). Particulars: P. aeruginosa PAO1 growth/biofilm, A600, 12 h; higher = more signal.
Test [6] in a line: S. cerevisiae RM11-1a growth modifiers, primary screen, strain RM11-1a, OD600, basal, 24 h (AID 1177).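 Also: cultures grown under basal conditions with no added stressor.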 Conditions: OD600, 24 h, higher = more signal, called active from +8 up or from −8 down.
A short description of test [7]: E. coli acrAB mutant growth effects, primary screen, E. coli filamentation inducers, strain DRC39, OD650, 24 h (AID 1178).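 Also: growth measured as culture turbidity by optical density at 650 nm.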 Particulars: higher = more signal, called active from +8 up or from −8 down.
Test [8] is described as follows: E. coli acrAB mutant growth effects, primary screen, E. coli filamentation inducers, strain DRC39, OD650, 48 h (AID 1179).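 Also: screen aims at cell division blockers that make cells filament.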 Particulars: E. coli DRC39 delta-acrAB growth, higher = more signal, called active from +8 up or from −8 down.
A short description of test [9]: RPMI8226 myeloma cell viability, profiling panel, resazurin fluorescence, basal, 24 h, PK04 Diversity Set (AID 1180).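 Also: RPMI8826 multiple myeloma cell line at 5000 cells per well.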 Particulars: higher = more signal.
Test [10] concerns the target E3 ubiquitin-protein ligase XIAP (Homo sapiens) (UniProt P98170). Briefly: XIAP binders, primary screen, biophysical, small-molecule microarray, fluorescence 635 nm (AID 1181).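 Also: score merges 667 nm emission and signal to noise over triplicate slides.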 Conditions: small-molecule microarray binding, higher = more signal.
Test [11] has as its system XIP peptide (Xip251-270) binding. Briefly: small-molecule binders of XIP peptide, primary screen, biochemical, small-molecule microarray, fluorescence 635/667 nm, 0.1 µg/mL protein (AID 1182). Particulars: fluorescent protein binding, 635 nm, higher = more signal, called active from +8 up or from −8 down.
The test system of test [12] is XIP peptide (Xip251-270). Briefly: small-molecule binders of XIP peptide, primary screen, biochemical, small-molecule microarray, fluorescence 635/667 nm, 0.5 µg/mL protein (AID 1183). Particulars: small-molecule microarray binding, fluorescence 635 nm; higher = more signal.
Test [13] can be described thus: Plasmodium falciparum growth inhibition, primary screen, strain 3D7, DAPI fluorescence, 100 nL (AID 1184).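 Also: parasites grown inside human red blood cells in medium with human serum.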 Conditions: P. falciparum 3D7 growth, 3 d, higher = more signal.
The target of test [14] is Homeobox protein Hox-A13 (Mus musculus) (UniProt Q62424). Briefly: inhibitors of HoxA13-DNA binding, primary screen, biochemical, fluorescence polarization, labeled oligonucleotide (AID 1185). Conditions: 15 min, higher = more signal, called active from +8 up or from −8 down.
Chain of Homeobox protein Hox-A13 (Mus musculus) (Q62424 whole entry, looked up): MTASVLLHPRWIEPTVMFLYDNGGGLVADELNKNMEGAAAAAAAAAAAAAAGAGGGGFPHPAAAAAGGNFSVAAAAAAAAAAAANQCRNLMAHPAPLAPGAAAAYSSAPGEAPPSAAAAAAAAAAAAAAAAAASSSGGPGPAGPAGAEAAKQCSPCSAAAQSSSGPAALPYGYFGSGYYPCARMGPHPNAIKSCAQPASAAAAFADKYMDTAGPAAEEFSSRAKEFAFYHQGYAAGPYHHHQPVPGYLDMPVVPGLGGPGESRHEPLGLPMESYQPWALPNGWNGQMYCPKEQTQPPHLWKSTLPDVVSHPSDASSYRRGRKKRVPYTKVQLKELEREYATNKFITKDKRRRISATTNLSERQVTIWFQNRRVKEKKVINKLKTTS
A short description of test [15]: inhibitors of hydroxyurea-induced Chk1 phosphorylation, primary screen, imaging, HeLa, phospho-Chk1 antibody, percent positive cells (AID 1186). Particulars: hydroxyurea-induced phospho-Chk1 immunofluorescence imaging, higher = more signal.
Test [16] is described as follows: inhibitors of hydroxyurea-induced Chk1 phosphorylation, primary screen, imaging, HeLa, phospho-Chk1 nuclear intensity (AID 1187). Conditions: hydroxyurea-induced phospho-Chk1 immunofluorescence imaging, higher = more signal.

Chain of Dihydroorotate dehydrogenase (quinone), mitochondrial (Plasmodium falciparum (isolate 3D7)) (Q08210 whole entry, looked up): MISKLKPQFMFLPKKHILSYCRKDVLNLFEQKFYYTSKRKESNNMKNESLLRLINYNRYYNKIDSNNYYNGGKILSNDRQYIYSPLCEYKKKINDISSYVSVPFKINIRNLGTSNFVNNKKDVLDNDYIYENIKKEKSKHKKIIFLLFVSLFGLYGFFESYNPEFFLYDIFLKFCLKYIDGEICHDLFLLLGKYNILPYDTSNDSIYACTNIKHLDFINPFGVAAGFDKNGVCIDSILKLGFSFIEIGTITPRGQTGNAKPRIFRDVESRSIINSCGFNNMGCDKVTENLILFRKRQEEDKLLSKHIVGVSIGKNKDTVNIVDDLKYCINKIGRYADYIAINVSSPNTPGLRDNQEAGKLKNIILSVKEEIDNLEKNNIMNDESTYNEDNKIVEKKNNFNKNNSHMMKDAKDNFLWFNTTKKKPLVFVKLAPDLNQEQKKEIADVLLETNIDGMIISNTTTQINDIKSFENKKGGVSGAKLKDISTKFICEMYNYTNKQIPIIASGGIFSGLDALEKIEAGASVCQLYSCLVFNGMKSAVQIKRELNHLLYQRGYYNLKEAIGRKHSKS
Chain of E3 ubiquitin-protein ligase XIAP (Homo sapiens) (P98170 whole entry, looked up): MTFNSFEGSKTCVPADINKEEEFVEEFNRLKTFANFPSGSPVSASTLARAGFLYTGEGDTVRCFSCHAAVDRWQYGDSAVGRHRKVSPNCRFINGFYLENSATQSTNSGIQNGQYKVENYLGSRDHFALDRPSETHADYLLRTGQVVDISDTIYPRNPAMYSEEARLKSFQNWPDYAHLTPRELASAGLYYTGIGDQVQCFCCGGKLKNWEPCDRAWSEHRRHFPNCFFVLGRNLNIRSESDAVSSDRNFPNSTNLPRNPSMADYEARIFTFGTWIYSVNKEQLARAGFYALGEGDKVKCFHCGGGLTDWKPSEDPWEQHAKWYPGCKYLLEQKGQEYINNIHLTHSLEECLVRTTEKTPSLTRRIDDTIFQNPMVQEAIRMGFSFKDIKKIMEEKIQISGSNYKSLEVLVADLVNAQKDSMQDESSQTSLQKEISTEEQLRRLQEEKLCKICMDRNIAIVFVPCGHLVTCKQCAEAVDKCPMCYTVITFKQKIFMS

As for `CC(C)C[C@@H]1NC(=O)[C@@]23C(=O)N[C@@H](Cc4ccccc4)C2[C@H](C)[C@@]2(C)O[C@H]2C3/C=C/C/C=C\CNC(=O)[C@@H]2CCCN2C1=O` (stereo partly specified), the z-score is -0.462 in test [1]; -0.47 (inactive) in [2]; 0.17 (inactive) in test [3]; 0.577 (inactive) in test [5]; -0.0014 (inactive) in [6]; -0.536 (inactive) in [7]. Moreover, the z-score was -0.146 (inactive) in [8]; -0.39 in test [9]; 0.817 in test [13]; -6.29 (inactive) in [14]; -0.118 (inactive) in [15]; 0.275 (inactive) in test [16]. In addition, the composite z-score in [4] is -0.487 (inactive); in test [10] it was -0.207; in [11] it was -0.0982 (inactive); in test [12], -0.791.
For the compound `COCCOC(=O)N1C(=O)[C@@]2(c3cc(C#CC4(O)CCCCCC4)ccc31)[C@H](C(=O)NC[C@H](O)c1ccccc1)[C@H]1C(=O)O[C@H](c3ccccc3)[C@H](c3ccccc3)N1[C@@H]2c1ccc(OCCO)cc1`, the z-score is 1.49 in [1]; 0.385 (inactive) in test [2]; -0.909 (inactive) in [3]; 1.05 (inactive) in test [5]; 2.73 (inactive) in [6]; 0.608 (inactive) in test [7]. For the same compound, the z-score in [8] is 0.187 (inactive); in test [9] it was 0.0705; in [13] it was -1.19; in [14], -0.375 (inactive); in test [15] it was 0.0542 (inactive); in test [16], 0.167 (inactive). Moreover, the composite z-score was -1.38 (inactive) in test [4], 0.643 in [10], -0.274 (inactive) in test [11] and 0.624 in [12].
Take `COC(=O)[C@@]1(Cc2ccccc2)[C@H]2c3cc(C(=O)N4CCCC4)n(Cc4ccccc4)c3C[C@H]2CN1C(=O)c1ccccc1`: the z-score in [1] is -2.54; in [2], 0.717 (inactive); in [3], -1.12 (inactive); in test [5] it was 0.895 (inactive); in [6], 0.235 (inactive); in test [7], -0.78 (inactive). In addition, the z-score is -0.591 (inactive) in test [8]; -3.29 in test [9]; -1.12 in test [13]; -4.13 (inactive) in [14]; 0.234 (inactive) in [15]; 0.167 (inactive) in test [16]. For the same compound, the composite z-score in test [4] was -0.237 (inactive); in test [10], 0.421; in test [11] it was 3.1 (inactive); in [12] it was -0.179.
As for `C=C(/C(=C/C[C@@H](OC(C)=O)c1ccccc1OCCO)c1cnc2ccccc2c1)C(C)C`, the z-score in [1] is -1; in [2] it was -1.34 (inactive); in [3], -0.601 (inactive); in test [5], 0.108 (inactive); in [6], 0.29 (inactive); in [7], -0.997 (inactive). Also, the z-score in test [8] was -0.667 (inactive); in test [9] it was -0.267; in test [13], -2.62; in [14] it was -5.18 (inactive); in [15], 0.642 (inactive); in [16], 0.0715 (inactive). For the same compound, the composite z-score is -5.68 (inactive) in test [4], -0.102 in test [10], 0.143 (inactive) in test [11] and 0.339 in [12].
Consider `COC(=O)[C@@]1(Cc2ccc(F)cc2)[C@H]2c3cc(C(=O)N(C)C)n(Cc4ccc(C)c(F)c4F)c3C[C@H]2CN1C(=O)c1ccccc1`, for which the z-score in test [1] was 0.245; in [2], 0.534 (inactive); in test [3] it was -0.231 (inactive); in [5] it was -0.0298 (inactive); in [6], 0.671 (inactive); in [7], 0.171 (inactive). The z-score in test [8] was 0.265 (inactive); in test [9], -0.455; in test [13], -1.13; in test [14], -4.74 (inactive); in test [15], -0.014 (inactive); in [16] it was -0.193 (inactive). For the same compound, the composite z-score in [4] was 0.059 (inactive); in test [10], -0.102; in [11], 0.365 (inactive); in test [12] it was -0.0688.
Take `COC(=O)C(CC#Cc1ccc2c(c1)[C@]1(C(=O)N2)[C@H](C(=O)N2CCc3cc(OC)c(OC)cc3C2)[C@H]2C(=O)O[C@H](c3ccccc3)[C@H](c3ccccc3)N2[C@@H]1c1ccc(OCCO)cc1)C(=O)OC`: the z-score in [1] is -0.0956; in test [2] it was 2.36 (inactive); in test [3] it was -0.229 (inactive); in test [5], 3.55 (inactive); in test [6], 4.29 (inactive); in test [7], -0.538 (inactive). Besides, the z-score is 0.704 (inactive) in test [8]; -0.0688 in [9]; -1.76 in test [13]; -10.5 (active) in [14]; -0.197 (inactive) in [15]; 0.277 (inactive) in test [16]. Further, the composite z-score in [4] was -6.24 (inactive); in [10] it was 0.23; in test [11], 0.916 (inactive); in test [12], 0.761.
